Compound activity (PubChem BioAssay)
Only some compounds are listed: those with a hit (about 6.6% of all), similar ones and a draw of the others.
CSC inhib: blocks cancer stem cells; cancer stem cell-like cells viability, luminescence; inhibition, % at 7.5 µM; 300,000 tested, 1.1% active; AID 2717; in the data active = inhibition above about 75%; inconclusive = no clear call, values can overlap the other calls; tested in HMLE shEcad cells
Mdm2-MdmX inh: inhibitors of human Mdm2/MdmX interaction. SaOS-2 split-luciferase Mdm2/MdmX complementation, luminescence. 330,000 tested, 3% active. inhibition, % at 8 µM. O15151+Q00987;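 active = inhibition of at least 50% at 8 µM in the primary screen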
Target sequence (O15151 whole entry, looked up): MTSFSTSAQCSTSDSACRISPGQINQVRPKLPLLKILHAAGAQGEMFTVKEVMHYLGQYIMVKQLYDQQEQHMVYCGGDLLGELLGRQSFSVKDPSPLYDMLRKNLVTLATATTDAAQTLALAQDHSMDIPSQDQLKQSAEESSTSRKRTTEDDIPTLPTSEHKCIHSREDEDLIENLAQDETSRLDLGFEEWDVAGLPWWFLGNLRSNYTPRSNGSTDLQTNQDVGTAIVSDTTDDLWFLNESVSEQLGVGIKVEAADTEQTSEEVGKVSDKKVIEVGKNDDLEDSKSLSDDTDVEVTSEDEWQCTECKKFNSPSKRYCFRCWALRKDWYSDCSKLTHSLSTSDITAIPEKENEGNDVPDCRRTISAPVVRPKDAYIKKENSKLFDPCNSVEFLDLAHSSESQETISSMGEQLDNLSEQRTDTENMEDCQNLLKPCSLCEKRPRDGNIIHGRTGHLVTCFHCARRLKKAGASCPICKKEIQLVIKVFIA
Target sequence (Q00987 whole entry, looked up): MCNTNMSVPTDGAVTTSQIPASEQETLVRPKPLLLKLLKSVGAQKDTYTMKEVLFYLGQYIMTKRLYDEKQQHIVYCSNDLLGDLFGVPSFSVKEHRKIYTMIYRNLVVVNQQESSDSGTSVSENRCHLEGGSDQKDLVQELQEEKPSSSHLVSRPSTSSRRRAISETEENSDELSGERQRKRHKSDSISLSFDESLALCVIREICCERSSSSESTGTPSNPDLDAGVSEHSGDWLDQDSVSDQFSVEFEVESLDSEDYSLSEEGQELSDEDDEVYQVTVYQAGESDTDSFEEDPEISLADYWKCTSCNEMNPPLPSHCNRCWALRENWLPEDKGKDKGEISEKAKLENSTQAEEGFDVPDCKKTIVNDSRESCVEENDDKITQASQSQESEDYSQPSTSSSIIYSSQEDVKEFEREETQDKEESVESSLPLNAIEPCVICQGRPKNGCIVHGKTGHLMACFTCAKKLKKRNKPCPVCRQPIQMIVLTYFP
MPTP block: permeability transition pore inhibition. inhibition, % at 10 µM. 360,000 tested, 1.4% active. isolated mouse mitochondria, Ca2+ swelling absorbance, 30 min;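 active = inhibition of 50% or more, scaled per plate between neutral and stimulator controls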
GRIN3A LBD mod: NR3A (human) ligand-binding domain modulation | AID 1259313 | 340,000 tested, 2.5% active | NR3A LBD differential scanning fluorimetry, Tm shift; 0% = protein alone, 100% = glycine-bound protein | Tm shift relative to glycine control, % at 25 µM;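 active = melting temperature shift of at least 10% of the positive control shift, at one fixed dose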
Beta cell apopt: beta cell apoptosis inhibition | INS-1E cytokine-induced death, ATP luminescence, 48 h; percent of positive-control rescue, neutral wells zero | protection from apoptosis, % (test concentration not listed) | 300,000 tested, 0.8% active;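 active = Every replicate reaches about 75%, or at least half do and their mean reaches it too, limit read from the data; inconclusive = At least half of replicates reach the limit but their mean does not; inactive = Under half of replicates reach the limit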;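 also: higher means more ATP so stronger rescue from cytokine killing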
Gli-Sufu block: antagonists of Gli-Sufu signaling; Sufu-KO-LIGHT fibroblasts, Gli luciferase reporter luminescence; inhibition, % at 5 µM; 340,000 tested, 0.74% active;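 active = inhibition above about 55%, limit read from the data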
Numbers stand for hits; i = inactive; ? = inconclusive; nt = no result given.

SMILES	CSC inhib	Mdm2-MdmX inh	MPTP block	GRIN3A LBD mod	Beta cell apopt	Gli-Sufu block
COC(=O)C[C@H]1c2ccc(C(F)(F)F)cc2S(=O)(=O)N1Cc1ccccc1	nt	i	i	13	i	i
O=[N+]([O-])c1cccc(-c2ccc(/C=N/NC(=S)Nc3ccccc3)o2)c1	i	i	i	14.8	i	i
COc1ccc(Cl)cc1NC(=O)C(C)OC(=O)c1ccc(NS(=O)(=O)c2ccc3[nH]c(=O)[nH]c3c2)cc1 (stereo unspecified)	i	i	i	18.1	i	i
Oc1c(Br)cc(Br)cc1CNc1cnc2ccccc2c1	i	i	i	24	i	i
CN1CCC(Oc2ccccc2Sc2ccc(C(F)(F)F)cc2)CC1	75	i	i	i	i	i
CNc1ncnc2c1ncn2[C@H]1CN(Cc2ccc(OC)cc2)C[C@@H](CO)O1	nt	nt	i	nt	nt	nt
COc1ccc(C(=O)OCC(=O)NC(=O)NC2CCCC2)cc1OC	nt	i	i	i	i	i
CS(=O)(=O)N1CCN(c2ccccc2NC(=O)c2cc(Br)ccc2Cl)CC1	nt	i	i	i	i	i
O=C(NC1CCCCC1)c1[nH]c(C(F)(F)F)nc1-c1ccccc1	nt	nt	i	nt	nt	nt
COc1ccccc1NC(=O)NCCc1c[nH]c2ccccc12	i	i	i	i	i	i
COc1cc(CC(NC(C)=O)C(=O)NC2CCN(c3c4c(nc5ncnn35)CCC4)CC2)cc(OC)c1 (stereo unspecified)	i	i	nt	nt	i	nt
CC(C)C[C@H](NC(=O)c1[nH]cnc1C(=O)N[C@@H](Cc1ccccc1)C(=O)OC(C)(C)C)C(=O)OCc1ccccc1	i	i	i	i	i	i
O=C(CCC(=O)c1ccc(F)cc1)Nc1cccc(S(=O)(=O)Nc2cccc(Cl)c2)c1	i	i	i	28	i	i
O=C(O)CC1(c2ccc(F)cc2)C2CC3CC(C2)CC1C3 (stereo unspecified)	i	i	i	i	i	i
Cc1[nH]c2ccccc2c1C(=O)CSC(=S)N1CCOCC1	i	i	i	14	nt	i
O=C(Nc1cccc(F)c1)c1cccnc1NCCc1ccccc1	i	i	i	16.5	nt	i
COCCOc1ccc(C(F)(F)F)cc1NC(=O)COC(=O)Cc1c[nH]c2ccccc12	nt	i	i	21	i	i
CCOC(=O)c1c(NC(C)=O)sc2c(OC)c(Br)ccc12	i	i	i	i	i	nt
c1ccc(NC2=NCCN2CCC2CCCC2)cc1	i	i	i	i	i	i
Cc1cc(C(=O)N/N=C/c2ccc(-c3ccc(C)c(Cl)c3)o2)n[nH]1	i	i	i	15	nt	i
COc1ccc(NC(=O)C2(C)CCN2C2Cc3ccccc3C2)cc1OC (stereo unspecified)	nt	nt	i	nt	nt	nt
COc1ccc(OC)c(NS(=O)(=O)c2ccc(NC(=O)c3ccc(NS(C)(=O)=O)cc3)cc2)c1	nt	i	i	21	i	i
O=C(N/N=C/c1cn(-c2cccs2)nc1-c1ccccc1)c1ccccc1Br	83	i	i	11	i	i
O=C(NCc1cccc(Cl)c1)C1Cc2c(-c3ccccc3Oc3ccccc3)ccnc2O1 (stereo unspecified)	nt	nt	i	nt	nt	nt
O=C(CN1CCOCC1)N/N=C/c1c(O)ccc2ccccc12	i	i	i	i	84	i
SMILES	CSC inhib	Mdm2-MdmX inh	MPTP block	GRIN3A LBD mod	Beta cell apopt	Gli-Sufu block
COc1ccc2nc(NC(=O)Nc3cccc4ccccc34)sc2c1	i	i	i	23.2	i	i
O=C(CSc1nnc(-c2cccs2)n1-c1ccccc1)N1CCOCC1	i	i	i	i	i	i
CCOC(=O)N1CCN(S(=O)(=O)c2ccc(C(=O)N(CCCN(C)C)c3nc4ccc(Cl)cc4s3)cc2)CC1	i	i	i	i	i	i
O=C(NCCCn1ccnc1)c1ccc(N2CCCCCC2)c([N+](=O)[O-])c1	i	i	i	i	95	i
COc1ccccc1C/C(N)=N/OC(=O)COc1cccc(C)c1	i	i	i	13	i	i
O=[N+]([O-])c1cc(-c2cccnc2)n[nH]1	nt	nt	i	i	nt	i
CC(OC(=O)Cn1[nH]c(=O)c2ccccc2c1=O)C(=O)Nc1ccccc1[N+](=O)[O-] (stereo unspecified)	i	i	i	i	nt	i
CCn1cnc2cc(NCc3ccc(OC)cc3)ccc21	i	i	i	i	i	i
Cc1ccc(S(=O)(=O)NC(=O)NC(C)c2ccc(F)cc2)cc1 (stereo unspecified)	i	i	i	i	i	i
COc1cc(/C=N/Nc2nc(N3CCCC3)nc(N3CCCC3)n2)ccc1O	i	i	i	i	i	i
O=[N+]([O-])c1cccc(-c2nnn(C34CC5CC(CC(C5)C3)C4)n2)c1	i	i	i	i	i	i
Cn1nnc2cc(C(=O)Nc3ccc4ccccc4c3)ccc21	i	i	i	21	i	i
COc1ccc(-n2cc(-c3ccc(C)cc3)[n+]3c2SCC3)cc1	i	i	i	i	113.3	nt
COc1cccc(N2CCN(C(=O)c3ccc(Cl)c(NC4=NC5CS(=O)(=O)CC5S4)c3)CC2)c1 (stereo unspecified)	i	i	i	i	i	i
CCOC(=O)[C@]12CCCC=C1N(Cc1cccc3ccccc13)C(=O)[C@H](CC(=O)NCC1CCCCC1)C2	nt	nt	i	nt	nt	nt
CCC(CC)c1nn2c(N)c(/C=C3\C(C)=Nc4ccccc43)c(=O)nc2s1	i	i	i	13	i	i
CCCNC1=C(N(C(C)=O)c2cccc(F)c2)C(=O)c2ccccc2C1=O	101.8	nt	i	i	125.5	84.9
COc1ccc(C2=C(CN(C)C)C(c3ccccc3)c3ccccc3O2)cc1 (stereo unspecified)	i	i	i	11	i	i
O=C(N/N=C/c1c[nH]c2ccccc12)C1CC1c1ccccc1 (stereo unspecified)	nt	i	i	10.4	i	i
Cc1ccc2ncnc(Nc3ccc(C)c(C)c3)c2c1	80	i	i	i	i	i
CC(=O)Nc1ccc(S(=O)(=O)N2CN(c3ccc(C)cc3)c3nc4ccccc4nc32)cc1	i	i	i	16.0	i	i
CCOC(=O)Nc1ccc2c(c1)Nc1ccccc1S2	i	i	i	12.3	i	i
OC(c1cc(F)cc(Cl)c1)c1ncc(-c2ccc3ccccc3c2)[nH]1 (stereo unspecified)	nt	nt	i	nt	nt	nt
COc1cc(/C=N/NC(=O)c2cccc([N+](=O)[O-])c2)cc(OC)c1O	i	i	i	i	i	i
CS(=O)(=O)N1CCc2cc(C(=O)Nc3cccc([N+](=O)[O-])c3)ccc21	i	i	i	31	i	i
COc1ccc2nc(NC(=O)c3cccs3)sc2c1	i	i	i	19.3	i	i
Cc1ccc(C(=O)C(NC(=O)c2ccco2)N2CCOCC2)cc1 (stereo unspecified)	i	i	i	11	i	i
O=C(Nc1cccc2ccccc12)N1CCOCC1	i	i	i	17	i	i
CCc1nc2ccc(C(=O)N3CCCC(C(N)=O)C3)cn2c1N(C=O)CC (stereo unspecified)	nt	nt	i	nt	nt	nt
